Test results from PubChem BioAssay (NCATS).
Records with an inconclusive call do not appear. Calls of active or inactive are those of the source. Calls follow the shape of the dose curve; as a rule, active = well fitted inhibition curve with a large enough effect; inconclusive = small, poorly fitted or top-dose-only effect; inactive = flat fitted curve, though single readings scatter.

Test system: MCC-26
Experiment: qHTS assay to identify novel small-molecules to repurpose for Merkel cell carcinoma treatment (AID 1296009); also: nearly all actives have a fitted effect of over 60% in size
Conditions: MCC and control cell lines, CellTiter-Glo viability, 72 h; series mostly up to 46 µM; activity change, negative = cytotoxicity: at the top concentration
Description: MCC is a rare and aggressive neuroendocrine skin cancer with limited treatment options. Approximately 80% of MCCs have the Merkel cell polyomavirus (MCPyV) DNA integrated into the host genome (virus-positive: VP-MCC) and viral oncogenes drive oncogenesis. The remaining MCCs are virus-negative (VN-MCC) and are caused by UV mutagenesis. To identify novel treatments for VP-MCC and/or VN-MCC we screened three VP-MCC cell lines (WAGA, MKL-1, MKL-2), three VN-MCC cell lines (MCC-13, MCC-26, UISO), and four immortalized, non-transformed control cell lines (HaCaT, HEK293T, CRL7250, NIH-3T3) against ~2,400 compounds in the NCGC Pharmaceutical Collection (NPC) and ~1,900 compounds in the Mechanism Interrogation PlatE (MiPE). Using cell viability as a readout (CellTiter-Glo assay) we found both overlapping and distinct drugs that can be repurposed for the treatment of VP-MCC and VN-MCC.
A high-throughput screen was conducted in 1536-well white flat bottom plates (Corning) on a Kalypsys robotic system. Cell lines WAGA, MKL-1, MKL-2, MCC-13, MCC-26, UISO, HaCaT, HEK293T, CRL7250, and NIH-3T3 were screened against 2 small molecule annotated drug libraries NPC and MIPE in dose response (8 and 11 pt. respectively) measuring cell viability after 72 hours of incubation. […] A 1,536 pintool (Kalypsys) was used to transfer 23 nL of compound in DMSO to the 1,536-well assay plates. After 72 hr incubation at 37 degree celsius, 2.5 uL of CellTiter-Glo (Promega) was dispensed into each well using a BiorapTR. Plates were incubated at room temperature for 10 min, transferred to a ViewLux (PerkinElmer) and the luminescence was recorded using an exposure time of 2 seconds. Relative luminescence units (RLUs) were normalized to in-plate controls (no cells as a positive (cytotoxicity) control, DMSO as negative control) and the normalized data was processed using NCATS in-house software.
% is scaled to controls: 0 for no effect and ±100 for the full control effect; potency is read from the fitted curve at half-maximal effect.

Compound | activity change, negative = cytotoxicity | Potency
CC(=O)CC/C=C(\C)CC/C=C(\C)CC/C=C(\C)CCC=C(C)C | 8.78% (inactive) | 
CC(C)=CCC/C(C)=C/CC/C(C)=C/CCC(=O)OC/C=C(\C)CCC=C(C)C | 3.81% (inactive) | 
CCCCN(CCCC)C(C(N)=O)c1ccc(OC)cc1 (stereo not given) | 3.4% (inactive) | 
C[C@H]1NCc2cc(-c3ccc4c(=O)c(C(=O)O)cn(C5CC5)c4c3OC(F)F)ccc21 | -12.6% [at 16.1 µM] (inactive) | 
CCN(CC)C(=O)C1CN2CCc3cc(OC)c(OC)cc3C2CC1OC(C)=O (stereo not given) | 17% (inactive) | 
CCCc1ncc(C(=O)O)s1 | 6.4% (inactive) | 
COc1ccc(-n2nc(CCC(=O)N(C)O)cc2-c2ccc(Cl)cc2)cc1 | -8.78% (inactive) | 
C[N+]1(C)CCC(OC(=O)C(O)(c2ccccc2)C2CCCC2)C1 (stereo not given) | -3.73% (inactive) | 
CC(=O)O[C@H]1CC[C@@]2(C)C(=CC[C@@H]3[C@@H]2CC[C@]2(C)C(C(C)=O)=CC[C@@H]32)C1 | 1.54% (inactive) | 
CN(C)CCOC(c1ccccc1)c1ccc(Br)cc1 (stereo not given) | -5.87% (inactive) | 
CC(=O)O[C@@H]1CC2C3CCc4cc(OC(=O)c5ccccc5)ccc4C3CCC2(C)[C@H]1OC(C)=O (stereo not given in full) | 6.95% (inactive) | 
C=CCOc1cc(Cl)ccc1C(=O)NCCN(CC)CC | 10% (inactive) | 
CCOCCn1c(C2CCN(CCc3ccc(C(C)(C)C(=O)O)cc3)CC2)nc2ccccc21 | -1.64% (inactive) | 
Cc1nc(N)nc(N)c1-c1ccc(Cl)c(Cl)c1 | -1.84% (inactive) | 
Cc1ccccc1N1CCN(CCc2nnc3n2CCCC3)CC1 | -1.61% (inactive) | 
Cc1cc(O)c(C)c(C)c1O | -1.28% (inactive) | 
C[C@@H](C1=C(CCN(C)C)Cc2ccccc21)c1ccccn1 | -1.42% (inactive) | 
Cc1oc(-c2ccccc2)nc1CCC(=O)c1ccc(CC2SC(=O)NC2=O)cc1 (stereo not given) | 2.67% (inactive) | 
CCOc1ccc(NS(=O)(=O)c2ccc(N)cc2)nn1 | 5.49% (inactive) | 
Cc1ccc2c(Cl)cc(Cl)c(O)c2n1 | 9.99% (inactive) | 

Compound | activity change, negative = cytotoxicity | Potency
OCCCc1ccccc1 | 15.1% (inactive) | 
Cc1cc2nc3ccc(=[N+](C)C)cc-3sc2cc1N |  | 11.9 µM (active)
Cc1ccc(O)cc1 | 14.6% (inactive) | 
Cc1nc(C2CCCCC2)c(-c2ccc(S(N)(=O)=O)c(F)c2)o1 | -8.3% (inactive) | 
CCc1cc2cc(OC)c(OC)cc2c(Cc2ccccc2)n1 | 3.44% (inactive) | 
CCOC(=O)C(O)c1ccccc1 (stereo not given) | 10.7% (inactive) | 
C[C@@H]1C[C@H]2[C@@H]3CCC4=CC(=O)C=C[C@]4(C)[C@@]3(F)[C@@H](O)C[C@]2(C)[C@@]1(O)C(=O)COC(=O)c1ccncc1 | -11.3% (inactive) | 
CC(=O)OCC(=O)[C@@]1(O)CCC2C3CCC4=CC(=O)CC[C@]4(C)C3[C@@H](O)C[C@@]21C (stereo not given in full) | -6.08% (inactive) | 
CCCC(=O)O[C@]1(C(=O)COC(=O)CC)CC[C@H]2[C@@H]3CCC4=CC(=O)CC[C@]4(C)[C@H]3[C@@H](O)C[C@@]21C | 0.353% [at 16.1 µM] (inactive) | 
CC(=O)N1CCN(c2ccc(O)cc2)CC1 | 8.25% (inactive) | 
N#Cc1cc(NC(=O)C(=O)O)c(Cl)c(NC(=O)C(=O)O)c1 | 6.44% (inactive) | 
Cc1sccc1Br | -7.77% (inactive) | 
O=C(CCCl)NCCc1ccccc1 | -3.16% (inactive) | 
CC(=O)c1cc2ccccc2s1 | 8.39% (inactive) | 
O=C(O)Cn1c(=O)n(Cc2ccc(Br)cc2F)c(=O)c2ccc(Cl)cc21 | 12.7% (inactive) | 
C[N+](C)(CCOc1ccccc1)Cc1cccs1 | -13.5% (inactive) | 
CSCC[C@H](NC(=O)[C@H](Cc1c[nH]c2ccccc12)NC(=O)CCNC(=O)OC(C)(C)C)C(=O)N[C@@H](CC(=O)O)C(=O)N[C@@H](Cc1ccccc1)C(N)=O | 13.8% (inactive) | 
COC(=O)c1cc(Cl)ccc1NS(=O)(=O)C(F)(F)F | 5.12% (inactive) | 
C/C(=C(/OCCOc1ccc(Cl)cc1)c1ccc(Cl)cc1Cl)n1ccnc1 | -12.6% (inactive) | 
CC(CC(C#N)(c1ccccc1)C(C)C)N(C)C (stereo not given) | 2.93% (inactive) | 
